# Assay results from PubChem BioAssay (NCATS).
# Results filed as inconclusive are left out. A call without a number means that no potency is given here. The source made the active and inactive calls. Calls come from the whole dose curve; as a rule, active = well fitted inhibition curve with a large enough effect; inconclusive = small, poorly fitted or top-dose-only effect; inactive = flat fitted curve, though single readings scatter.
# Experiment: Primary qHTS for inhibitors of nuclear receptor binding SET domain protein 2 (NSD2) in an isogenic RCH-ACV NSD2 p.E1099K mutant (9B) (AID 1645876); note: nearly all actives have a fitted effect of over 70% in size
compound,measurement,value
Nc1ccn(CC(CO)OCP(=O)(O)O)c(=O)n1 (stereo unspecified),Potency,inactive
